Measured values reported in the supplement of paper PMC7695840.
Where a name gives a salt, the structure may show the parent alone.

Columns and labels:
[1] = test system: Staphylococcus aureus MW2 delta-mecA (mecA-); assay: normalized GFP fluorescence (growth of mecA- strain) (fraction of control range); higher = more growth of mecA- strain; conditions: compound concentration: 150 uM; cefoxitin: subinhibitory; fluorescent label: GFP
Summary of the method: (§1)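 Pre-induced S. aureus MW2 cells carrying the gene (DsRed) and deletion cells lacking it (GFP) were combined 1:1 in LB containing a subinhibitory antibiotic dose set each day, then dispensed at 5 µL/well onto 150 μM compound (1.5% DMSO) in 1536-well plates as a single replicate. After 20 h at 37 °C and 90% humidity without shaking, DsRed (540/590) and GFP (485/520) were read. Each channel was scaled per plate between the medians of the single-strain controls, and plates with high untreated ratios and rows with DsRed/GFP >10 were excluded.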

[2] = test system: Staphylococcus aureus MW2 (mecA+); assay: normalized DsRed fluorescence (growth of mecA+ strain) (fraction of control range); higher = more growth of mecA+ strain; conditions: compound concentration: 150 uM; cefoxitin: subinhibitory; fluorescent label: DsRed
Summary of the method: as §1

SMILES | normalized GFP fluorescence [1] | normalized DsRed fluorescence [2]
CC(C)c1nc(N(C)S(C)(=O)=O)nc(-c2ccc(F)cc2)c1/C=C/[C@@H](O)C[C@@H](O)CC(=O)O | 0.207 | 0.514
CC(C)CN(C[C@@H](O)[C@H](Cc1ccccc1)NC(=O)O[C@H]1CCOC1)S(=O)(=O)c1ccc(N)cc1 [Amprenavir (Agenerase)] | 0.174 | 0.506
CC[C@]12C=CCN3CC[C@@]4(c5cc([C@@]6(C(=O)OC)C[C@@H]7C[C@@H](C(C)(F)F)CN(Cc8c6[nH]c6ccccc86)C7)c(OC)cc5N(C)[C@H]4[C@@](O)(C(=O)OC)[C@@H]1OC(C)=O)[C@@H]32 [Vinflunine Tartrate] | 0.315 | 0.556
Nc1nc(=O)c2nc(CNc3ccc(C(=O)N[C@@H](CCC(=O)O)C(=O)O)cc3)cnc2[nH]1 | 0.21 | 0.831
N[C@@H](Cc1c[nH]c2ccccc12)C(=O)O | 0.368 | 0.604
CCS(=O)(=O)CCn1c([N+](=O)[O-])cnc1C | 0.603 | 1.08
Nc1c2c(nc3ccccc13)CCCC2 | 0.414 | 0.996
COCCCOc1ccnc(C[S+]([O-])c2nc3ccccc3[nH]2)c1C (centres undefined) | 0.186 | 0.865
Cc1cc(=O)[nH]c(=S)[nH]1 | 0.707 | 0.716
CN(C(=O)C(Cl)Cl)c1ccc(OC(=O)c2ccco2)cc1 | 0.156 | 0.938
CC(=O)c1ccc2c(c1)N(CCCN(C)C)c1ccccc1S2 | 0.165 | 1.27
CCC(=O)O[C@@H](O[P@](=O)(CCCCc1ccccc1)CC(=O)N1C[C@H](C2CCCCC2)C[C@H]1C(=O)O)C(C)C [Fosinopril sodium (Monopril)] | 0.0781 | 0.378
CC/C(=C(/CC)c1ccc(O)cc1)c1ccc(O)cc1 | 0.0115 | 0.065
CC(C)(O/N=C(\C(=O)N[C@@H]1C(=O)N2C(C(=O)[O-])=C(C[n+]3ccccc3)CS[C@H]12)c1csc(N)n1)C(=O)O | 0.00772 | 1.28
CCCS(=O)(=O)Nc1ccc(F)c(C(=O)c2c[nH]c3ncc(-c4ccc(Cl)cc4)cc23)c1F [Vemurafenib (PLX4032)] | 0.416 | 0.489
C[C@@H]1NC(=O)[C@@H](N)CNC(=O)[C@H](C2CCNC(=N)N2)NC(=O)/C(=C/NC(N)=O)NC(=O)[C@H](CNC(=O)CC(N)CCCN)NC1=O.N=C1NCCC([C@@H]2NC(=O)/C(=C/NC(N)=O)NC(=O)[C@H](CNC(=O)CC(N)CCCN)NC(=O)[C@H](CO)NC(=O)[C@@H](N)CNC2=O)N1 (some centres undefined) | 0.494 | 0.758

SMILES | normalized GFP fluorescence [1] | normalized DsRed fluorescence [2]
CCOC(=O)[N-]c1c[n+](N2CCOCC2)no1 | 0.369 | 0.863
C1CCC(C(CC2CCCCN2)C2CCCCC2)CC1 (centres undefined) | 0.000248 | 0.0259
CCCN[C@H]1CCc2nc(N)sc2C1 [Pramipexole dihydrochloride monohydrate] | 0.713 | 0.597
CNCC[C@@H](Oc1ccccc1C)c1ccccc1 | 0.319 | 0.638
CCOc1cc([C@@H](CS(C)(=O)=O)N2C(=O)c3cccc(NC(C)=O)c3C2=O)ccc1OC | 0.254 | 0.579
CC1(C)O[C@@H]2C[C@H]3[C@@H]4C[C@H](F)C5=CC(=O)C=C[C@]5(C)[C@@]4(F)[C@@H](O)C[C@]3(C)[C@]2(C(=O)CO)O1 | 0.372 | 0.706
CN1CCC(OC(c2ccccc2)c2ccccc2)CC1 | 0.0847 | 1.1
CC(=O)[C@H]1CC[C@H]2[C@@H]3CCC4=CC(=O)CC[C@]4(C)[C@H]3CC[C@]12C | 0.278 | 0.415
CCc1ccc(CCOc2ccc(CC3SC(=O)NC3=O)cc2)nc1 (centres undefined) | 0.499 | 0.952
Cc1cccc(C)c1NC(=O)C1CCCCN1C (centres undefined) | 0.677 | 0.7
CC(C)(C)NCC(O)COc1cccc2c1CC(O)C(O)C2 (centres undefined) | 0.721 | 0.671
COc1ccc(-c2ccc3cc(C(=O)O)ccc3c2)cc1C12CC3CC(CC(C3)C1)C2 | 0.582 | 0.97
COC(=O)C1=C(C)NC(C)=C(C(=O)OCCN2CCN(C(c3ccccc3)c3ccccc3)CC2)C1c1cccc([N+](=O)[O-])c1 (centres undefined) | 0.002 | 0.944
Cc1cn(-c2cc(NC(=O)c3ccc(C)c(Nc4nccc(-c5cccnc5)n4)c3)cc(C(F)(F)F)c2)cn1 [Nilotinib (AMN-107)] | 0.547 | 0.566
O=C(O)c1cc(/N=N/c2ccc(S(=O)(=O)Nc3ccccn3)cc2)ccc1O [Sulfasalazine (Azulfidine)] | 0.311 | 0.584
S=c1[nH]cnc2nc[nH]c12 | 0.195 | 0.762
